Experimental data as given in PubChem BioAssay AID1851 (National Center for Advancing Translational Sciences (NCATS), 2009).
About 5,800 (36%) of roughly 16,000 compounds were called active. Another 23% or so got no clear call; they are omitted. The list shows a part of the results. A number with no mark means an inactive call. Calls come from the whole dose curve; as a rule, active = well fitted curve in the direction sought with a large enough effect; inconclusive = small, poorly fitted or top-dose-only effect, or effect the other way; inactive = no such curve, though single readings can be large or run the other way.

molecular target: Cytochrome P450 2C19 (Homo sapiens) (UniProt P33261); test: Cytochrome panel assay with activity outcomes; conditions: recombinant CYP, pro-luciferin dealkylation, luminescence, p450-cyp2c19; series mostly up to 57.1 µM; activity, negative = inhibition: at the top concentration
Sequence (P33261 whole entry, looked up): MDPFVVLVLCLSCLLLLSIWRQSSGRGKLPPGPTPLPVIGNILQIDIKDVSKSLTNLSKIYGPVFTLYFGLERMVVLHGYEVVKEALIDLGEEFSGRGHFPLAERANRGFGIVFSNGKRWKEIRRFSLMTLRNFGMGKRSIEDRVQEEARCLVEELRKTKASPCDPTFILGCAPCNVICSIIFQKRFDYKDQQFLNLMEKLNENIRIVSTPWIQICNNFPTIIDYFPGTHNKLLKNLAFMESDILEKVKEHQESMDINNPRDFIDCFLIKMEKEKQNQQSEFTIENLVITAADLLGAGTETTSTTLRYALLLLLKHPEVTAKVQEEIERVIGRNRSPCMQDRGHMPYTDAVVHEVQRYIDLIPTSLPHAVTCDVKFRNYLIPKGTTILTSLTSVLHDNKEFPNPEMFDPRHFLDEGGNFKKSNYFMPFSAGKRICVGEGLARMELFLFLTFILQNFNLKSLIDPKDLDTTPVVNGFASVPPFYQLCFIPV
% is set by controls: 0 for no effect and ±100 for the full control effect.

| Structure (SMILES) | AC50 | activity, negative = inhibition |
| --- | --- | --- |
| [O-][N+]1(CC[N+]2([O-])CCCCC2)CCCCC1 |  | 25.1% [at 11.4 µM] |
| COC(=O)[C@H]1C[C@@H]1[C@H](NC(=O)c1ccccc1)c1ccccc1 | 7.94 µM (active) |  |
| CN(C)c1ncc2nc(-c3cccs3)c(=O)n(C[C@H]3CCCO3)c2n1 |  | 6.84% |
| Cc1ccc(S(=O)(=O)c2c(C)nn(C(C)(C)C)c2OC(=O)c2cccs2)cc1 | 1 µM (active) |  |
| Cc1ccc(NC(=O)C(C)N2C(=O)C3C4CC(C(Br)C4Br)C3C2=O)cc1 (stereo not drawn) | 12.6 µM (active) |  |
| Cc1nc(N=Nc2cc(S(=O)(=O)O)ccc2S(=O)(=O)O)c(COP(=O)(O)O)c(C=O)c1O |  | -31.8% |
| CCCC/C=C/C(NC(=O)c1ccccc1)c1ccccc1 (stereo not drawn) | 7.94 µM (active) |  |
| COc1ccc(C(=O)c2c[nH]c(C(=O)NCc3cccs3)c2)cc1 |  | -28.9% |
| COc1ccc(CC(=O)NCc2ccccn2)cc1OC | 28.2 µM (active) |  |
| COc1ccc(NC(=O)N2CCCC3(CCN(C(=O)c4cnccn4)CC3)C2)cc1 |  | -10.3% |
| COc1ccc2[nH]cc(CCNc3ccnc(-c4cccnc4)n3)c2c1 | 1 µM (active) |  |
| N#Cc1ccccc1-c1ccc2ncnc(NCCN3CCOCC3)c2c1 |  | -23.4% |
| C[C@@H](C(=O)Nc1ccc2ccccc2c1)[C@@H]1C[C@@]1(C)[C@@H](NC(=O)c1cnccn1)c1ccccc1 |  | -42.8% |
| N#CCCn1c(=O)c(-c2cc(F)cc(F)c2)nc2cnc(N3CCOCC3)nc21 |  | -6.19% |
| O=C1c2ccccc2C(=O)c2c(NC3CCCCC3)ccc(Nc3ccc(S(=O)(=O)O)cc3)c21 | 3.98 µM (active) |  |
| O=c1[nH]c2[nH]c(=S)[nH]c(=S)c2[nH]1 | 0.631 µM (active) |  |
| CC(C)(C)N(NC(=O)Nc1ccccc1)C(=O)c1ccccc1Cl | 11.2 µM (active) |  |
| CC(C)OC(=O)c1cccc(C(=O)Oc2ccc(Br)cc2)n1 |  | -3.45% |
| Cc1ccccc1-c1cncnc1NCc1cccs1 | 0.794 µM (active) |  |
| COCC(=O)N1CCC2(CC1)CN(c1ccccn1)C2 |  | 25.7% |
| Cc1ccc(C2CC2C(=O)NN)cc1 (stereo not drawn) | 3.55 µM (active) |  |
| Cc1ccc(OCC(=O)NNC(=O)c2cc3ccccc3o2)cc1 |  | -12.6% |
| C=CCNC(=O)c1onc(CSc2ccc(F)cc2)c1C(=O)O | 5.62 µM (active) |  |
| CCCCn1c(NCc2ccccc2NS(=O)(=O)c2ccc(C)cc2)nc2ccccc21 | 1.26 µM (active) |  |

| Structure (SMILES) | AC50 | activity, negative = inhibition |
| --- | --- | --- |
| CCCCCn1c(=O)c(C(=O)c2ccccc2)nc2ccccc21 | 2 µM (active) |  |
| CCOc1cc(/C=C2/SC(=O)N(CC(=O)N3CCc4ccccc4C3)C2=O)ccc1OCC(=O)O |  | 2.89% |
| CC(C)(C)Cn1nc(-c2ccc(Cl)cc2)c2c(N)ncnc21 |  | -23% |
| FC(F)(F)c1nc(-c2ccncc2)ncc1-c1nnnn1-c1ccccc1 | 0.0224 µM (active) |  |
| O=C(CN(Cc1ccco1)C(=O)c1cccc(Cl)c1)Nc1c(Cl)cc(Cl)cc1Cl | 10 µM (active) |  |
| N=C1C(c2nc(-c3ccc(F)cc3)cs2)=C(O)CN1CCCN1CCOCC1 | 25.1 µM (active) |  |
| Cn1cccc1C(=O)N1CCC2(CCN(C(=O)Nc3cccc(F)c3)CC2)CC1 |  | -21.4% |
| Cn1c(=O)c(-c2cc(F)cc(F)c2)nc2cncnc21 |  | -31.9% |
| Cc1nc(S(=O)(=O)NC2CCCCC2)c(C#N)c(C)c1Cl | 2.82 µM (active) |  |
| COc1cccc(/C(O)=C2/C(=O)C(=O)N(c3ccccn3)C2c2ccc(OC)c(OC)c2)c1 (stereo not drawn) |  | 1.45% |
| O=S1(=O)N[C@H]2CC[C@@H]3NS(=O)(=O)N[C@H]4CC[C@H](N1)N4S(=O)(=O)N23 |  | 11.2% [at 11.4 µM] |
| N[C@@H](CSCc1ccccc1)C(=O)O |  | -4.77% [at 11.4 µM] |
| COc1ccc(N2CCN(S(=O)(=O)c3ccc4c(c3)CCCC4)CC2)c([N+](=O)[O-])c1 | 2 µM (active) |  |
| Cc1ccccc1Cn1cnc2c(cnn2C(C)(C)C)c1=O | 2 µM (active) |  |
| COc1ccc2c(c1)-c1ccccc1S(=O)(=O)N2C | 14.1 µM (active) |  |
| O=C(O)c1ccc(NS(=O)(=O)Cc2ccccc2)cc1 |  | -9.9% [at 11.4 µM] |
| COc1ccc(/C=N/NC(=O)c2ccn[nH]2)cc1COc1ccc(Cl)cc1 | 2 µM (active) |  |
| Clc1ccc(CSc2nccn2Cc2ccccc2)cc1 | 0.224 µM (active) |  |
| C/C(=N\N1CCN(C2c3ccccc3-c3ccccc32)CC1)c1cccnc1 | 4.47 µM (active) |  |
| O=C1[C@H]2O[C@@H]2[C@@H](O)[C@H]2[C@H]1CCn1c(=O)n(Cc3cc4c(cc3Cl)OCO4)c(=O)n12 |  | 14.6% [at 11.4 µM] |
| Fc1ccc(CSc2ncnc3sc4c(c23)CCCC4)cc1 | 0.891 µM (active) |  |
| Cn1cccc1C(=O)N1CCC[C@@]2(CCN(Cc3nccs3)C2)C1 |  | -8.84% |
| O[C@@H](c1ccccc1)C1CCN(CCc2ccccc2)CC1 |  | -43.7% |
| CCCCCC(=O)Nc1cccc(-c2nc3ncccc3o2)c1 | 14.1 µM (active) |  |

| Structure (SMILES) | AC50 | activity, negative = inhibition |
| --- | --- | --- |
| COc1cc(Br)cc2cc(C(=O)NCC3CCCO3)c(=O)oc12 (stereo not drawn) | 0.398 µM (active) |  |
| COc1ncc2nc(-c3ccc(F)cc3)c(=O)n(Cc3ccc(F)cc3)c2n1 |  | 1.23% |
| O=C(N/N=C\c1cccc(O)c1)c1ccncc1 |  | -1.11% [at 11.4 µM] |
| O=C(O)C[C@@H]1CCCc2ccccc2[C@H]1O |  | 3.65% |
| CS(=O)(=O)c1ccc([C@H](O)[C@H](CO)NC(=O)C(Cl)Cl)cc1 |  | -51.5% [at 25.6 µM] |
| CC(Sc1nc(-c2ccccc2)cc(C(F)(F)F)n1)C(=O)N1CCCCC1 (stereo not drawn) | 10 µM (active) |  |
| CNC(=O)c1ccc(-c2sc3nc(N4CCOCC4)c4c(c3c2N)CC(C)(C)OC4)o1 | 11.2 µM (active) |  |
| O=C(O)C[C@H](NC(=O)CP(=O)(O)O)C(=O)O.[NH-][C@@H]1CCCC[C@@H]1[NH-].[Pt] |  | -14.4% [at 11.4 µM] |
| CN(C)Cc1ccccc1-c1nc(NCc2cccs2)c2ccccc2n1 |  | 21.4% |
| COc1ccc(N2CCN(C(=S)Nc3cc(C)ccc3C)CC2)cc1 | 5.62 µM (active) |  |
| COc1cccc([C@H]2Oc3ccc(OC)cc3/C(=N\OC[C@@H](O)[C@@H]3O[C@@H]4OC(C)(C)O[C@@H]4[C@H]3O)[C@@H]2O)c1 |  | -33% [at 11.4 µM] |
| CC(=O)Nc1ccc(NC(=O)C2CCN(S(=O)(=O)c3cccc4nonc34)CC2)cc1 |  | -27.7% |
| Nc1cc(-c2ccncc2)c[nH]c1=O | 5.01 µM (active) |  |
| Nc1nc(N)c(-c2cccc(C(F)(F)F)c2)c(Cc2cccc(C(F)(F)F)c2)n1 | 2.51 µM (active) |  |
| O=C(O)CSc1sc(=S)sc1SCC(=O)O | 10 µM (active) |  |
| O=S(=O)(C=C(c1ccccc1)c1ccccc1)c1ccccc1 | 2.82 µM (active) |  |
| COc1cccc(-c2cncnc2-n2ccnc2)c1 | 0.631 µM (active) |  |
| CO[C@H]1COC(=O)C/C=C\[C@@H](C)COC(=O)[C@H]2CCCN2C(=O)C/C=C\[C@H]1C |  | -21.9% [at 11.4 µM] |
| Cc1noc(C)c1-c1ccc2ncnc(NCc3ccccc3)c2c1 | 7.94 µM (active) |  |
| Cc1ccc(OCC(=O)Nc2ccccc2-c2ccccc2)cc1 | 3.55 µM (active) |  |
| O=S(=O)(N/N=C/c1ccc2c(c1)OCCO2)c1ccc(Cl)cc1 | 2.82 µM (active) |  |
| CS(=O)(=O)Nc1cccc(-c2cncnc2Nc2ccc(F)cc2)c1 |  | -34.9% |
| Cc1cc(NC(=O)c2ccc(S(=O)(=O)N(C)C)cc2)n(-c2ccccn2)n1 |  | 4.21% |
| O=C1C2C3C=CC(C2C(=O)N1CN1CCOCC1)C1C2C(=O)N(CN4CCOCC4)C(=O)C2C31 (stereo not drawn) |  | 22.1% [at 11.4 µM] |

| Structure (SMILES) | AC50 | activity, negative = inhibition |
| --- | --- | --- |
| COc1ccc(-n2c(=O)cnc3cnc(OC)nc32)cc1 |  | 8.17% |
| O=S(=O)(c1cnccc1N1CCN(CCO)CC1)N1CCCC1 |  | 33.1% [at 11.4 µM] |
| c1ccc2c(NCCN3CCOCC3)nc(-c3ccoc3)nc2c1 |  | -14.3% |
| CC(=O)NS(=O)(=O)c1ccc(NC(=S)NC(=O)c2ccco2)cc1 |  | 7.63% |
| O=C(CSc1c[nH]c2ccccc12)N1CCOCC1 | 1.58 µM (active) |  |
| N#Cc1ccc(C(c2nnnn2C2CCCC2)N2CCC(Cc3ccccc3)CC2)cc1 (stereo not drawn) | 3.55 µM (active) |  |
| CCCNC(=O)OC[C@@H]1O[C@H](CCO/N=C(\C)CCN2CCCCc3nc(C)c(C)cc32)C=C[C@@H]1Oc1ccc(OC)cc1 |  | -12.9% [at 11.4 µM] |
| CNC(=S)N1CCN(c2ccccc2OC)CC1 | 7.08 µM (active) |  |
| COc1ccc(/C=N\NC(=O)O)cc1 |  | 11% [at 11.4 µM] |
| Cc1cc(N)c2cc(NC(=O)Nc3ccc4nc(C)cc(N)c4c3)ccc2n1 |  | -6.46% [at 11.4 µM] |
| CCC(=O)Nc1cccc(NC(=O)CSc2nnnn2Cc2ccccc2)c1 | 10 µM (active) |  |
| Cc1ccc(C2Nc3ccccc3C(=O)N2Cc2ccco2)cc1 (stereo not drawn) | 2.82 µM (active) |  |
| CCSc1nc2sc3c(c2c(=O)[nH]1)CC(C)(CC)OC3 (stereo not drawn) |  | -6.25% |
| CCCn1c(CC)nc([N+](=O)[O-])c1S(=O)(=O)c1ccccc1 | 14.1 µM (active) |  |
| N#Cc1nc(COc2ccccc2Cl)oc1NCc1ccco1 | 2.24 µM (active) |  |
| CO/N=C(\C)CCN1CCCc2nc(C)c(C)cc21 |  | -7.2% [at 11.4 µM] |
| CC(=O)N1CCC[C@@]2(CCN(c3ccccc3)C2)C1 |  | 31.6% |
| Cc1cc2ccccn2c1C(=O)c1ccc(Cl)cc1 | 1.26 µM (active) |  |
| CCOC(=O)N/N=C1/C[C@@H](O)[C@@H](O)[C@@H]2[C@@H]3C(=O)N(Cc4ccccc4)C(=O)[C@H]3CC[C@H]12 |  | 10.9% [at 11.4 µM] |
| C=CC[C@@H]1C=C[C@@H](O/N=C\[C@@H](OC)[C@H](C)/C=C\CC(=O)OC)[C@@H](CO)O1 |  | -6.92% [at 11.4 µM] |
| O=[N+]([O-])c1ccc(-c2cnc(SCc3ccccc3Cl)[nH]2)cc1 | 2.24 µM (active) |  |
